In PubChem BioAssay (EPA / NIEHS):
Where “and” joins values, the source holds several entries; their conditions need not be identical. Identical values can stand only once. Results filed as inconclusive are left out. Calls of active or inactive are those of the source. Rule for the calls: active = hit-call score of the fitted dose curve at least 0.9, where 1 is the maximum; inconclusive = response in the unintended direction; inactive = score below 0.9.

target: Retinoic acid receptor RXR-alpha (Homo sapiens) (UniProt P19793); test: OT_NURR1_NURR1RXRa_1440: Odyssey Thera (OT) 24-hour HEK293T Protein Complementation Assay for Nurr1/retinoid X receptor (RXR) (AID 2283386)
Sequence (P19793 whole entry, looked up): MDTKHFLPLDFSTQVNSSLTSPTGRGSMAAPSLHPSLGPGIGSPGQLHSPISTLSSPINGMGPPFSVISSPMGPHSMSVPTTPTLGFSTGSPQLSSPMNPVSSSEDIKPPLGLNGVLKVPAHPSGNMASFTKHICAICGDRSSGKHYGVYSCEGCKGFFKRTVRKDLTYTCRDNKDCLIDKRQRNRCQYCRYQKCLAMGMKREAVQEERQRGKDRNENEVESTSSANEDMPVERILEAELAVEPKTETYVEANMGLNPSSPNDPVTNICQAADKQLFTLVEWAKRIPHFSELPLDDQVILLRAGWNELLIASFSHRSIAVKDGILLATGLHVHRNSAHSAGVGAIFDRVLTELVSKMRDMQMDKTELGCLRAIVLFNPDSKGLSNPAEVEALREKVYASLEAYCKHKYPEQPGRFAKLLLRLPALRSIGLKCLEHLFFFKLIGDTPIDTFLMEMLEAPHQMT
Outline: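 Measured as fluorescence from a reconstituted split reporter, this 24 h HEK293T complementation assay scores compound-induced gain of Nurr1/RXRα association relative to DMSO.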

Compound | outcome | AC50
CCc1nc(N)nc(N)c1-c1ccc(Cl)cc1 | inactive | –
O=Cc1ccccc1C=O | inactive | –
Cn1cnc2c1c(=O)[nH]c(=O)n2C | inactive | –
O=C(O)CN(CC(=O)O)CC(=O)O | inactive | –
CN(C)C(=O)NC1(c2ccccc2)CCN(CCC[C@]2(c3ccc(Cl)c(Cl)c3)CCCN(C(=O)c3ccccc3)C2)CC1 | inactive | –
CC(C)NCC(O)c1ccc(O)c(O)c1 (stereo not drawn) | – | 35.5 nM (active) and 30 nM (active)
CCCCCCCCCCCCCCOS(=O)(=O)O | inactive | –
O=C1OC(c2ccc(O)cc2)(c2ccc(O)cc2)c2ccccc21 | inactive | –
S=c1[nH]c2ccccc2s1 | inactive | –
NC(=Nc1ccccc1)Nc1ccccc1 | – | 11.6 µM (active)

target: Peroxisome proliferator-activated receptor gamma (Homo sapiens) (UniProt P37231); test: OT_PPARg_PPARgSRC1_0480: Odyssey Thera (OT) 8-hour Protein-Complementation Assay for Peroxisome Proliferator-activated Receptor Gamma / SRC-1 Co-activator (AID 2283387);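 note: nuclear to cytoplasmic split Venus YFP fluorescence ratio reporting PPARg SRC-1 interaction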
Sequence (P37231 whole entry, looked up, the tested form may be a part): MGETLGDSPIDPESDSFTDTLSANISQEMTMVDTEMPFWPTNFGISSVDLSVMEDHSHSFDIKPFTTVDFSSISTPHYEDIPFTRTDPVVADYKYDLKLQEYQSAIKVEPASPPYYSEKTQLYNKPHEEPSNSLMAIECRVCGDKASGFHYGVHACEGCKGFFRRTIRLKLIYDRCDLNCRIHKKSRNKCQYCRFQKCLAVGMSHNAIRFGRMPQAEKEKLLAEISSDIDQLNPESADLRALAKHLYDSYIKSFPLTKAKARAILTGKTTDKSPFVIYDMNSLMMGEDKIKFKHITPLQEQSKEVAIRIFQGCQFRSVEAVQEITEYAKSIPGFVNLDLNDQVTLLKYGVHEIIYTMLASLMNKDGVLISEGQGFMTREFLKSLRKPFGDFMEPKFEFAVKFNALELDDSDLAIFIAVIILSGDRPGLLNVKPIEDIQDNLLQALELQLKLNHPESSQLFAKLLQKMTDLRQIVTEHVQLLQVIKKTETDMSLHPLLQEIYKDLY
Outline: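 Read-out: 488 nm N/C fluorescence ratio from complemented Venus YFP fragments, ≥350 cells per image, gain-of-signal fitted against DMSO baseline. Fusions of PPARg/SRC-1 with IFP1/IFP2 expressed transiently in HEK293T; compounds applied 8 h.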

Compound | AC50 | outcome
COC(=O)[C@H]1[C@H]2C[C@@H]3c4[nH]c5cc(OC)ccc5c4CCN3C[C@H]2C[C@@H](OC(=O)c2cc(OC)c(OC)c(OC)c2)[C@@H]1OC | 11.4 µM (active) and 58 µM (active) | –
CCc1nc(N)nc(N)c1-c1ccc(Cl)cc1 | – | inactive
O=C1NC(=O)C(c2ccccc2)(c2ccccc2)N1 | – | inactive
O=Cc1ccccc1C=O | – | inactive
Cn1cnc2c1c(=O)[nH]c(=O)n2C | – | inactive
Nc1nc(=S)c2[nH]cnc2[nH]1 | – | inactive
CN(C)CCCN1c2ccccc2Sc2ccc(Cl)cc21 | – | inactive
O=C(O)CN(CC(=O)O)CC(=O)O | – | inactive
CCCCC(CC)COP(=O)(OCC(CC)CCCC)OCC(CC)CCCC (stereo not drawn) | – | inactive
CN(C)C(=O)NC1(c2ccccc2)CCN(CCC[C@]2(c3ccc(Cl)c(Cl)c3)CCCN(C(=O)c3ccccc3)C2)CC1 | – | inactive
CN(C)C(=O)NC1(c2ccccc2)CCN(CC[C@@]2(c3ccc(F)c(F)c3)CN(C(=O)c3ccccc3)CCO2)CC1 | – | inactive
CC(C)NCC(O)c1ccc(O)c(O)c1 (stereo not drawn) | – | inactive
CCCCCCCCCCCCCCOS(=O)(=O)O | – | inactive
CSc1ccc(Oc2ccc(S(N)(=O)=O)cc2CN(C)C)cc1C | – | inactive
O=C1OC(c2ccc(O)cc2)(c2ccc(O)cc2)c2ccccc21 | – | inactive
CCN(CC)CCOc1ccc(C(=C(Cl)c2ccccc2)c2ccccc2)cc1 | – | inactive
C/C=C/C=C/C(=O)O | – | inactive
S=c1[nH]c2ccccc2s1 | – | inactive
CC(COCC(C)OC(=O)c1ccccc1)OC(=O)c1ccccc1 (stereo not drawn) | – | inactive
Cc1ccc(-c2cc(C(F)(F)F)nn2-c2ccc(S(N)(=O)=O)cc2)cc1 | – | inactive
Cc1cc(SC2=C(O)C[C@@](CCc3ccc(N)cc3)(C(C)C)OC2=O)c(C(C)(C)C)cc1CO | – | inactive
O=C(N[C@@H](c1ccccc1)[C@@H]1CCCCN1)c1cccc(C(F)(F)F)c1Cl | – | inactive
CCC(C)N(C)C(=O)c1cc2ccccc2c(-c2ccccc2Cl)n1 (stereo not drawn) | – | inactive
NC(=Nc1ccccc1)Nc1ccccc1 | – | inactive

target: Peroxisome proliferator-activated receptor gamma (Homo sapiens) (UniProt P37231); test: OT_PPARg_PPARgSRC1_1440: Odyssey Thera (OT) 24-hour Protein-Complementation Assay for Peroxisome Proliferator-activated Receptor Gamma/ SRC-1 Co-activator (AID 2283388);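 note: nuclear to cytoplasmic ratio of reconstituted Venus YFP fluorescence in fixed imaged cells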
Outline: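 Transient HEK293T, YFP fragments 1-158/159-239 (mutant IFP1/IFP2) fused to PPARg/SRC-1; 24 h dosing; fix 4% formaldehyde, Draq5; Opera imaging 488/635 nm; N/C ratio, gain vs DMSO.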

Compound | AC50 | outcome
COC(=O)[C@H]1[C@H]2C[C@@H]3c4[nH]c5cc(OC)ccc5c4CCN3C[C@H]2C[C@@H](OC(=O)c2cc(OC)c(OC)c(OC)c2)[C@@H]1OC | 12.5 µM (active) and 34.3 µM (active) | –
CCc1nc(N)nc(N)c1-c1ccc(Cl)cc1 | – | inactive
O=C1NC(=O)C(c2ccccc2)(c2ccccc2)N1 | – | inactive
O=Cc1ccccc1C=O | – | inactive
Cn1cnc2c1c(=O)[nH]c(=O)n2C | – | inactive
Nc1nc(=S)c2[nH]cnc2[nH]1 | – | inactive
CN(C)CCCN1c2ccccc2Sc2ccc(Cl)cc21 | – | inactive
O=C(O)CN(CC(=O)O)CC(=O)O | – | inactive
CCCCC(CC)COP(=O)(OCC(CC)CCCC)OCC(CC)CCCC (stereo not drawn) | – | inactive
CN(C)C(=O)NC1(c2ccccc2)CCN(CCC[C@]2(c3ccc(Cl)c(Cl)c3)CCCN(C(=O)c3ccccc3)C2)CC1 | – | inactive
CN(C)C(=O)NC1(c2ccccc2)CCN(CC[C@@]2(c3ccc(F)c(F)c3)CN(C(=O)c3ccccc3)CCO2)CC1 | – | inactive
CC(C)NCC(O)c1ccc(O)c(O)c1 (stereo not drawn) | – | inactive
CCCCCCCCCCCCCCOS(=O)(=O)O | – | inactive
CSc1ccc(Oc2ccc(S(N)(=O)=O)cc2CN(C)C)cc1C | – | inactive
O=C1OC(c2ccc(O)cc2)(c2ccc(O)cc2)c2ccccc21 | – | inactive
CCN(CC)CCOc1ccc(C(=C(Cl)c2ccccc2)c2ccccc2)cc1 | – | inactive
C/C=C/C=C/C(=O)O | – | inactive
S=c1[nH]c2ccccc2s1 | – | inactive
CC(COCC(C)OC(=O)c1ccccc1)OC(=O)c1ccccc1 (stereo not drawn) | – | inactive
Cc1ccc(-c2cc(C(F)(F)F)nn2-c2ccc(S(N)(=O)=O)cc2)cc1 | – | inactive
Cc1cc(SC2=C(O)C[C@@](CCc3ccc(N)cc3)(C(C)C)OC2=O)c(C(C)(C)C)cc1CO | – | inactive
O=C(N[C@@H](c1ccccc1)[C@@H]1CCCCN1)c1cccc(C(F)(F)F)c1Cl | – | inactive
CCC(C)N(C)C(=O)c1cc2ccccc2c(-c2ccccc2Cl)n1 (stereo not drawn) | – | inactive
NC(=Nc1ccccc1)Nc1ccccc1 | – | inactive
